Of roughly 8,800 targets only a part is listed; those with a hit were picked by preference. About 0.5% of all pairs of compound and target were hits. A number with no mark means an inactive call.
Experiments:
Assay in all cases: log2 fold change, soluble protein after heating vs DMSO (PISA); higher = thermal stabilisation; K562 lysate, 10 uM; active = over 0.2 and 3.5 SD of the protein, either way, in both replicates (recomputed)
ibrutinib = compound: C=CC(=O)N1CCC[C@@H](n2nc(-c3ccc(Oc4ccccc4)cc3)c3c(N)ncnc32)C1 [ibrutinib]
In short: (§1)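 Thermal stability, expressed as log-two fold change relative to solvent controls, is given from duplicates. Crude K562 extract in PBS pH 7.4 with 1 mM MgCl2, at 1 mg/mL protein, was treated with 10 μM compound for 30 min and heated in aliquots for 3 min across 48°C-58°C. After pooling, adjustment to 0.5% NP-40 at 4°C and centrifugation at 21,000xg for 90 min, supernatant protein was measured by TMTpro 16plex LC-MS/MS with channel sums equalised.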

[1] = compound: CC(=O)c1cnc2ccc(-c3cc(Cl)c(O)c(Cl)c3)nc2c1N[C@H]1CC[C@H](CN(C)C)CC1
In short: as §1

ralimetinib = compound: CC(C)(C)Cn1c(N)nc2ccc(-c3[nH]c(C(C)(C)C)nc3-c3ccc(F)cc3)nc21 [ralimetinib]
In short: as §1

[2] = compound: CC(C)(O)CC(=O)NCCn1ccc2ncnc(Nc3ccc(Oc4cccc(C(F)(F)F)c4)c(Cl)c3)c21
In short: as §1

[3] = compound: CC(C)C1=C2N=C(C=C(N2N=C1)NCC3=CC=CC=C3)NCCCCCCN
In short: as §1

[4] = compound: CC1=C(C(CC(=O)N1)C2=CC=C(C=C2)C(F)(F)F)C(=O)NC3=C(C=C4C(=C3)C=NN4)F
In short: as §1

[5] = compound: CC1=C(C2=C(C=C1)C(=O)C3=CC=CC=C3N2CCCN)C
In short: as §1

[6] = compound: CC1=C(C=C(C=C1)NC(=O)C2=CC(=CC=C2)C(C)(C)C#N)NC3=CC4=C(C=C3)N=CN(C4=O)C
In short: as §1

[7] = compound: CC1=C(C=C(C=C1)NC(=O)C2=CC(=CC=C2)N(C)C)NC(=O)C3=CC=C(C=C3)O
In short: as §1

[8] = compound: CC1=CC=C(C=C1)SC2=C3C=C(SC3=CN=C2)C(=O)N
In short: as §1

vemurafenib = compound: CCCS(=O)(=O)Nc1ccc(F)c(C(=O)c2c[nH]c3ncc(-c4ccc(Cl)cc4)cc23)c1F [vemurafenib]
In short: as §1

[9] = compound: CCCS(=O)(=O)Nc1ccc(F)c(C(=O)c2c[nH]c3ncc(Cl)cc23)c1F
In short: as §1

barasertib = compound: CCN(CCCOc1ccc2c(Nc3cc(CC(=O)Nc4cccc(F)c4)[nH]n3)ncnc2c1)CCOP(=O)(O)O [barasertib]
In short: as §1

[10] = compound: CC[C@@H]1C(=O)N(C)c2cnc(Nc3ccc(C(=O)NC4CCN(C)CC4)cc3OC)nc2N1C1CCCC1
In short: as §1

volasertib = compound: CC[C@@H]1C(=O)N(C)c2cnc(Nc3ccc(C(=O)N[C@H]4CC[C@H](N5CCN(CC6CC6)CC5)CC4)cc3OC)nc2N1C(C)C [volasertib]
In short: as §1

[11] = compound: CCn1c(C(=O)N(C2CC2)C2CC2)cc2c3c(ncn3C)c(Nc3cc(C)n(C)n3)nc21
In short: as §1

[12] = compound: CCn1cc(-c2ccnc3[nH]c(-c4cccc(CN(C)C)c4)cc23)c(-c2ccc(NC(=O)N(C)C)cc2)n1
In short: as §1

[13] = compound: CN1CCC(CNc2ccc3ncc(-c4cccc(OC(F)(F)F)c4)n3n2)CC1
In short: as §1

saracatinib = compound: CN1CCN(CCOc2cc(OC3CCOCC3)c3c(Nc4c(Cl)ccc5c4OCO5)ncnc3c2)CC1 [saracatinib]
In short: as §1

sotrastaurin = compound: CN1CCN(c2nc(C3=C(c4c[nH]c5ccccc45)C(=O)NC3=O)c3ccccc3n2)CC1 [sotrastaurin]
In short: as §1

UniProt Q71F56, sequence (Q71F56 whole entry, looked up): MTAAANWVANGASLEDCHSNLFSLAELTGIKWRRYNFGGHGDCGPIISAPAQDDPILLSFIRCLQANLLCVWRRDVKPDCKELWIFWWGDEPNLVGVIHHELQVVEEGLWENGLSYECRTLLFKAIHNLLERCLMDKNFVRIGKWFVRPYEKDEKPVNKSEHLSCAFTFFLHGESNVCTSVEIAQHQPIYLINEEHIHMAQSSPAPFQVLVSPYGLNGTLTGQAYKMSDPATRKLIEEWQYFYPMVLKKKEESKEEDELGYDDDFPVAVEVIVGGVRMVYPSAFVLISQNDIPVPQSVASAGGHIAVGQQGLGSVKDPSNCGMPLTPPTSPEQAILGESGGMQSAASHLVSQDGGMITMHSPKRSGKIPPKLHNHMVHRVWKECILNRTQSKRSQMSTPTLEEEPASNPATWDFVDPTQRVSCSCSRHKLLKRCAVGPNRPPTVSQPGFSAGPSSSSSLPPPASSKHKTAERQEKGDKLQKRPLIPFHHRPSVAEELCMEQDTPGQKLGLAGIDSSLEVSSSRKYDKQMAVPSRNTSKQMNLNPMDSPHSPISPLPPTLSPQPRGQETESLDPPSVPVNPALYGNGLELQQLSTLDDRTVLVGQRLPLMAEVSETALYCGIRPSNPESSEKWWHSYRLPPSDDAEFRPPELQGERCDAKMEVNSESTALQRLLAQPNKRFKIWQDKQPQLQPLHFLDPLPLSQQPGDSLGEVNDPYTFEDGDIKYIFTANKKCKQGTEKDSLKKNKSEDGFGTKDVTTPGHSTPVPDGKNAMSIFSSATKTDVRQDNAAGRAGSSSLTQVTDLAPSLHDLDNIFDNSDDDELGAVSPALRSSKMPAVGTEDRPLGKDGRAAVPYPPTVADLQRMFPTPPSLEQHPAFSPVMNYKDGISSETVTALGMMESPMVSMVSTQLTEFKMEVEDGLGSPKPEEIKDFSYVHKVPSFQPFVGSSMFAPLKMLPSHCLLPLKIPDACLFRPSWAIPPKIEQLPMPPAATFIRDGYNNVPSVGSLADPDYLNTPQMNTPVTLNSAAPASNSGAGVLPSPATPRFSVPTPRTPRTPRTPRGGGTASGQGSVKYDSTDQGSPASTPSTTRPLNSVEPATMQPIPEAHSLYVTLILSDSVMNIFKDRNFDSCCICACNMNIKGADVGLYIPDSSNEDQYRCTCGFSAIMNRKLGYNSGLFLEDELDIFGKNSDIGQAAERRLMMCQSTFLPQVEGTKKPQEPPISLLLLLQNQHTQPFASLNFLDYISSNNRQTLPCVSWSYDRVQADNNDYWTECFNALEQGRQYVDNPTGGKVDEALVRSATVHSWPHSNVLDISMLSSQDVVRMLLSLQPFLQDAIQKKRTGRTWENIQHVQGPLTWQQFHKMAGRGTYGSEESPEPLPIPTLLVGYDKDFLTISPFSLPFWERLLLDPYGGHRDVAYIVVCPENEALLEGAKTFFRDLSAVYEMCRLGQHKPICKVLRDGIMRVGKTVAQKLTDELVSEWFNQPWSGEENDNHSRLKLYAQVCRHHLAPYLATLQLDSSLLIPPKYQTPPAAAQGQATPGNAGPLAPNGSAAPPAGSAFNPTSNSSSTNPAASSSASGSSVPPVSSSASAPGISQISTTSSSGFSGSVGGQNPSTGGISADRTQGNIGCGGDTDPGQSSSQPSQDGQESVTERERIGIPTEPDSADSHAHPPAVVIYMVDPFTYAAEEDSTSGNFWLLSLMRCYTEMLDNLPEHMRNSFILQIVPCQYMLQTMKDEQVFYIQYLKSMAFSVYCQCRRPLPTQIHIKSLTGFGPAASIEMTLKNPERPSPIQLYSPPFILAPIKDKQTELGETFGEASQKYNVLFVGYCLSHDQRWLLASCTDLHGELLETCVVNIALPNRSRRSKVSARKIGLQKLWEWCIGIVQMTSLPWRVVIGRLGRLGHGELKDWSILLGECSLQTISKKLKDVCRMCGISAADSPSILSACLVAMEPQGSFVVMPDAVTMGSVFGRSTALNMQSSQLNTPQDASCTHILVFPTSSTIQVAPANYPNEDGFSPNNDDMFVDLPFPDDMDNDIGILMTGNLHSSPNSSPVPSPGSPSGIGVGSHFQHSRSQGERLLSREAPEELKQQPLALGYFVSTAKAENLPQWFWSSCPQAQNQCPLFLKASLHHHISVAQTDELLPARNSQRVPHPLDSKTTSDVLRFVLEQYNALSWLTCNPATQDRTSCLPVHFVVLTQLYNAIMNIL
UniProt P34949, sequence (P34949 whole entry, looked up): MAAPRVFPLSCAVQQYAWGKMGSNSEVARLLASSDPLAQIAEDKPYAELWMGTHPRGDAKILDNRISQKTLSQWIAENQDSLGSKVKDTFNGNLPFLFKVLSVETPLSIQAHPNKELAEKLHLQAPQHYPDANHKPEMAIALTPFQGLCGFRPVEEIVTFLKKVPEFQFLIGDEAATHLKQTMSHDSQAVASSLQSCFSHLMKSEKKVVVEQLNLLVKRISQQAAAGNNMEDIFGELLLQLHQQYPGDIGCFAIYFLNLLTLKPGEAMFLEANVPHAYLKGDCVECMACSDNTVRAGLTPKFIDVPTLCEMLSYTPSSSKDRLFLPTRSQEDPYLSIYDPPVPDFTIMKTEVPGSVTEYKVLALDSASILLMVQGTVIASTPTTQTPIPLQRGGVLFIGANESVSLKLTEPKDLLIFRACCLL
UniProt Q14739, sequence (Q14739 whole entry, looked up): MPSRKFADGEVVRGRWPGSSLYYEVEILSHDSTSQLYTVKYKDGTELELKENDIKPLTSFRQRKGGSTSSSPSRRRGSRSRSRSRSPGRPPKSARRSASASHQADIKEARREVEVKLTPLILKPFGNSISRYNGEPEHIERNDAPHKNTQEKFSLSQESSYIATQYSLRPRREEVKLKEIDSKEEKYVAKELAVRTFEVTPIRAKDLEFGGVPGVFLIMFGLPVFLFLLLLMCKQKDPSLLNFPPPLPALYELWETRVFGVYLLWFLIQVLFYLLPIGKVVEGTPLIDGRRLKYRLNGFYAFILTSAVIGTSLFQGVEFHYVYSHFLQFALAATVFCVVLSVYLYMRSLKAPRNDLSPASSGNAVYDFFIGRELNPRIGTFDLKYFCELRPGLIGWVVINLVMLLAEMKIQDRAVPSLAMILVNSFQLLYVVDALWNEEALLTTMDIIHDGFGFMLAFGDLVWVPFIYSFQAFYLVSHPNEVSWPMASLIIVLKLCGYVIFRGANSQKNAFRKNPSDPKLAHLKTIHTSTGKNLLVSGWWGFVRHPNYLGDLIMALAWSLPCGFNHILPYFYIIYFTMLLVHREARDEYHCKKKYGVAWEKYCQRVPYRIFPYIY
UniProt Q13601, sequence (Q13601 whole entry, looked up): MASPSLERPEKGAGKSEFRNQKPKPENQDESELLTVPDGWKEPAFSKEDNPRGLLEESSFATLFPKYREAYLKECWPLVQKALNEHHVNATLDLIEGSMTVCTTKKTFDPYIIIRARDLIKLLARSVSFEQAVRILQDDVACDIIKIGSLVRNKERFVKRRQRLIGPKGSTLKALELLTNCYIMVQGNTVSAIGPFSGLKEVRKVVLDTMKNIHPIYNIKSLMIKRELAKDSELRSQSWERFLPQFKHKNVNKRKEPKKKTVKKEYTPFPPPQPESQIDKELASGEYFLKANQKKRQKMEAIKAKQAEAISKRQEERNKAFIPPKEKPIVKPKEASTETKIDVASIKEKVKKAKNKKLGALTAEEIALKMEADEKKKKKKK
UniProt Q8NE86, sequence (Q8NE86 whole entry, looked up): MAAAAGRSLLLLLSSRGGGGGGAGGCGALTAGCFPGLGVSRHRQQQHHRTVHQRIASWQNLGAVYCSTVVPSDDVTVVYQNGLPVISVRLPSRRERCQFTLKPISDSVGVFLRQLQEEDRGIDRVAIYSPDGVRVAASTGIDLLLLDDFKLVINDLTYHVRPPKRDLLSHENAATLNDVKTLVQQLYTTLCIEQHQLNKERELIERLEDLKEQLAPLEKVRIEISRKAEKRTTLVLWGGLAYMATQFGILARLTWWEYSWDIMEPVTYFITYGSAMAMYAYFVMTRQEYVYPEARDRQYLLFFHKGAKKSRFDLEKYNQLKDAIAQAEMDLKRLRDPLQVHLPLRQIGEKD
UniProt Q8WVR3, sequence (Q8WVR3 whole entry, looked up): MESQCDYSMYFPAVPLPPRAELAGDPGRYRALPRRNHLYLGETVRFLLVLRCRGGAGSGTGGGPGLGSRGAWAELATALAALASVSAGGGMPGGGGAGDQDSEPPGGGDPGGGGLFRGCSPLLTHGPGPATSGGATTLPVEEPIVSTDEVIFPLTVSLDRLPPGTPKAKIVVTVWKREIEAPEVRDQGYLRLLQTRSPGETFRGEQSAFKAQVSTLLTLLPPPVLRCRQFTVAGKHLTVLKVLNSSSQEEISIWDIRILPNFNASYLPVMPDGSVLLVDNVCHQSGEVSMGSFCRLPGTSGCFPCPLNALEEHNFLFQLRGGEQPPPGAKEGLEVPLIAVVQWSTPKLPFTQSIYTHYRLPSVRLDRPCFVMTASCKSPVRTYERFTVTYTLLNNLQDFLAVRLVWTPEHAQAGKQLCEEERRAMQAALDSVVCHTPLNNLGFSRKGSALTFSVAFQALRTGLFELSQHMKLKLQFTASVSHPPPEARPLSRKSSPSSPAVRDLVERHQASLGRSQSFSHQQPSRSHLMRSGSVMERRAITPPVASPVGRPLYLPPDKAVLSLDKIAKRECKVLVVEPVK
UniProt P45983, sequence (P45983 whole entry, looked up): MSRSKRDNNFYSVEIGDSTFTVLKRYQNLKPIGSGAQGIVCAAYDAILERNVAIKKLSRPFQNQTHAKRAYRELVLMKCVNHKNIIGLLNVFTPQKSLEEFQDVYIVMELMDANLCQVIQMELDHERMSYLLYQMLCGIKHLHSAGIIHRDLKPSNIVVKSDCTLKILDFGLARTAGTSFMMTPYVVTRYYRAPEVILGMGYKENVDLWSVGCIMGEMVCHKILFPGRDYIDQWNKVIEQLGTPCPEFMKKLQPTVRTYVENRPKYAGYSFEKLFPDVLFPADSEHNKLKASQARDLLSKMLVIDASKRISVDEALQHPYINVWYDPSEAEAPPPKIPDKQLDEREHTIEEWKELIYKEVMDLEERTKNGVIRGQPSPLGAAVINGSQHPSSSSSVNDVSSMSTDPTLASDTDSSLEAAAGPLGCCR

Target	log2 fold change (ibrutinib)	log2 fold change [1]	log2 fold change (ralimetinib)	log2 fold change [2]	log2 fold change [3]	log2 fold change [4]	log2 fold change [5]	log2 fold change [6]	log2 fold change [7]	log2 fold change [8]	log2 fold change (vemurafenib)	log2 fold change [9]	log2 fold change (barasertib)	log2 fold change [10]	log2 fold change (volasertib)	log2 fold change [11]	log2 fold change [12]	log2 fold change [13]	log2 fold change (saracatinib)	log2 fold change (sotrastaurin)
LIMS1 isoform 3 (UniProt P48059)	0.003	0.033	0.003	0.023	-0.036	-0.012	-0.01	0.052	-0.023	-0.006	-0.055	-0.006	0.014	0.008	0.024	-0.002	-0.005	0.045	0.014	-0.162
MPZL1 (UniProt O95297)	0.01	-0.008	-0.01	0.022	-0.035	-0.006	0.003	0.02	-0.035	-0.036	0.037	0.001	0.024	0.057	0.035	0.027	0.262 (active)	-0.052	0.045	-0.022
MAP2K7 isoform 4 (UniProt O14733)	1.44 (active)	0.288	0.028	0.028	-0.071	-0.029	0.011	-0.004	-0.002	0.018	0.073	0.087	-0.02	0.016	-0.04	0.042	0.004	-0.02	0.032	0.02
MED13L (UniProt Q71F56)	0.047	-0.036	0.014	-0.016	0.005	-0.027	-0.036	0.007	0.015	-0.035	-0.043	-0.012	0.028	0.01	-0.058	0.038	-0.023	0.064	-0.037	-0.018
LYRM4 (UniProt Q9HD34)	0.015	0.034	-0.036	-0.042	0.017	0.017	-0.027	0.109	-0.034	-0.009	0.026	0.015	-0.04	-0.051	0.021	0.03	0.715 (active)	-0.035	0.007	-0.05
KRR1 (UniProt Q13601)	0.037	0.009	0.035	0.042	-0.04	0.041	-0.032	0.144	0.093	-0.027	0.057	0.01	0.026	0.065	-0.015	0.023	-0.006	-0.026	0.003	-0.021
MORF4L1 isoform 2 (UniProt Q9UBU8)	-0.038	-0.012	0.011	-0.062	0.019	-0.034	-0.089	0.01	0.003	0.021	0.034	-0.017	0.007	0.016	0	-0.005	-0.036	0.131	0.038	0.019
MCU (UniProt Q8NE86)	-0.05	0.04	0.086	-0.021	-0.055	0.014	0.02	0.034	0.014	-0.023	0.011	0.017	0.077	-0.085	-0.033	-0.049	-0.062	-0.099	0.04	0.017
KIF2A isoform 4 (UniProt O00139)	0.031	0	0.017	0.009	0.002	-0.01	-0.002	-0.02	0.032	0.018	-0.006	0	-0.014	-0.117	-0.032	0.042	-0.013	0.009	0.021	0.023
MAPK8 isoform 3 (UniProt P45983)	0.038	0.445 (active)	0.294	0.025	0.035	-0.057	-0.017	0.013	0.047	-0.012	0.06	0.022	0.007	-0.123	-0.02	-0.005	0.013	0.055	0.027	0.01
MICB, A0A140T979	0.074	0.317	-0.037	-0.101	-0.07	-0.11	-0.002	0.016	0.004	-0.068	-0.054	0.098	0.039	0.223	-0.072	-0.084	-0.05	0.066	0.019	0.096
MAP4 (UniProt P27816)	0.002	-0.005	-0.016	-0.002	0.016	-0.023	-0.016	0.006	-0.001	-0.008	0.01	-0.017	-0.016	0.064	0.033	-0.022	-0.042	0.036	-0.009	-0.027
LBR (UniProt Q14739)	0.034	-0.01	0.019	-0.121	-0.029	0.018	0.065	-0.089	-0.026	-0.036	0.012	0.008	0.041	0.014	0.156	0.052	0.117	-0.22	0.064	0.048
MAP11 (UniProt Q8WVR3)	0.064	0.072	0.037	-0.008	-0.005	0.105	-0.063	0.014	-0.031	0.078	-0.032	0.044	0.07	0.129	-0.079	0.086	0.049	0.06	0.033	-0.039
MPI (UniProt P34949)	0.029	0.031	-0.06	0.009	-0.039	-0.004	-0.051	0.055	-0.012	-0.013	0.013	0.007	0.008	0.014	-0.02	-0.011	0.149	-0.067	-0.028	0.025
MAPKAPK3 (UniProt Q16644)	0.011	0.026	0.006	-0.003	-0.011	0.065	-0.027	0.082	0.029	0.033	-0.02	-0.018	0.015	-0.145	0.002	0.028	-0.001	-0.067	0.003	-0.014

— the supplement of paper PMC10849652
